SARS PLpro yeast = blocks SARS-CoV papain-like protease in a yeast assay; S. cerevisiae expressing SARS-CoV PLpro, growth rescue; hit rate 0.19% among 330,000; AID 485353; Potency, µM (highest dose often 32.9 µM), usual class: activators; calls by dose curve; also: nearly all actives have a fitted effect of over 55% in size
Shiga inhibitor = Shiga toxin inhibition. Vero cells, Shiga toxin protein synthesis inhibition reporter. inhibition, % at 38.7 µM. hit rate 9.2% among 290,000. AID 2315; in the data active = inhibition mostly above about 28%, no sharp cut-off; inactive = mostly below about 43%
CHX counter = counter-screen for Shiga toxin inhibitors: cycloheximide protein synthesis inhibition. hit rate 12% among 300,000. max response, %. cell reporter, cycloheximide protein synthesis inhibition counterscreen. AID 2314; in the data active = max response mostly above about 13%, no sharp cut-off; inactive = mostly below about 14%; also: read at 38.3 µM for the half of the compounds with a filed dose
NS1 inh = influenza NS1 inhibition. AID 2326. Potency, µM (top dose mostly 46.1 µM). hit rate 0.4% among 270,000; calls by dose curve; also: actives are rising curves; nearly all actives have a fitted effect of over 50% in size
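Read-out: OD600 growth recovery of NS1-expressing budding yeast. Cells grown overnight at 30C in -URA glucose medium, washed, resuspended and diluted 1:100 in 2% galactose assay medium, pH 6.0. Same strain lacking NS1 served as positive control.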
Pf growth 48h = inhibits P. falciparum growth in the first generation, 48 h; P. falciparum luciferase growth in erythrocytes, 48 h; Potency, µM (series often up to 28.7 µM), usual class: inhibitors; hit rate 5.9% among 310,000
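Read-out is firefly luciferase luminescence from an integrated reporter in P. falciparum, so falling signal marks reduced parasite growth. Infected erythrocytes were at 2% hematocrit and 0.1% parasitemia (final) in Albumax-supplemented RPMI 1640.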
Pf growth 96h = P. falciparum growth inhibition at 96 hour, primary screen for plastid delayed-death inhibitors | P. falciparum luciferase reporter growth, 96 h | Potency, µM (doses to about 28.7 µM), usual class: inhibitors | hit rate 6.9% among 320,000
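96 h incubation, 37 C, 5% CO2, of luciferase-reporter P. falciparum-infected RBCs (2% hematocrit, 0.05% parasitemia final) with test compounds; endpoint luminescence.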
Large screens that a line does not name were inactive. Shown are actives, neighbours in structure and some others; about 21% of the full set was active somewhere. Unless noted, calls follow the shape of the dose curve; as a rule, active = well fitted inhibition curve with a large enough effect; inconclusive = small, poorly fitted or top-dose-only effect, or another doubt; inactive = no such curve, though single readings can be large or run the other way.

CC(C)(C)c1ccc(S(=O)(=O)Nc2ccc(Cc3ccncc3)cc2)cc1	CHX counter 22, Pf growth 48h inconclusive, Pf growth 96h inconclusive
CC(C)(C)OC(=O)C(Br)CCBr (stereo not drawn)	none (no result: SARS PLpro yeast, NS1 inh, Pf growth 48h, Pf growth 96h)
CC(C)n1nnnc1SCC(=O)N1N=C(c2cccs2)CC1c1cccs1 (stereo not drawn)	none (no result: Shiga inhibitor, CHX counter, NS1 inh)
Cc1cc(NC(=O)c2c(F)cccc2F)n(-c2nc3ccccc3[nH]2)n1	Pf growth 48h 7.4µM
Cc1cc(C)cc(NC(=O)CSc2nc(=O)n(CCCN3CCOCC3)c3c2CCCC3)c1	Pf growth 96h inconclusive (no result: Shiga inhibitor, CHX counter, NS1 inh)
COc1ccc(NC(=O)c2ccco2)c([N+](=O)[O-])c1	Shiga inhibitor 35, CHX counter 20
COC(=O)c1cc2c(=O)c3ccccc3oc2nc1/C=C/N(C)C	CHX counter 19
Cc1cc(C(F)F)n2nc(C(=O)Nc3cccc(C(F)(F)F)c3)nc2n1	Pf growth 96h inconclusive
O=S(=O)(/N=C(\c1ccccc1F)N1CCCCC1)c1ccccc1	none
CCOC(=O)/C(C#N)=N/Nc1ccc(S(=O)(=O)N2CCc3ccccc32)cc1	Pf growth 48h 13.1µM, Pf growth 96h 11.7µM
Cc1ccc(-c2csc(N(C)C(=O)c3c(C)nn(-c4ccccc4)c3Cl)n2)cc1	Pf growth 48h 12µM, Pf growth 96h inconclusive
CC12CCC(C(=O)N3CCCc4ccccc43)(OC1=O)C2(C)C (stereo not drawn)	none
COc1ccc(CC(=O)OC(C)CN2CCCCC2)cc1 (stereo not drawn)	none
Cc1cc(C(=O)Nc2cc(C(C)(C)C)on2)c(C)o1	CHX counter 38.6
O=C1CCC/C(=N\NC(=O)c2ccc(CSc3cccc4cccnc34)cc2)C1	Pf growth 96h inconclusive (no result: NS1 inh)
O=C(Nc1ccncc1)c1c(F)c(F)c(F)c(F)c1F	Pf growth 48h 10µM
Nc1nc2nc(-c3ccccc3)cc(C(F)(F)F)c2s1	none
CSc1ccc(-c2nc(CSCC(=O)NCCCN3CCOCC3)c(C)o2)cc1	Pf growth 96h 9.3µM (no result: Pf growth 48h)
O=C(N/N=C/c1cccc(O)c1)c1ccc(NC(=O)C2CCCCC2)cc1	Pf growth 48h inconclusive, Pf growth 96h inconclusive
O=C(CN1CCN(CCC(=O)Nc2ccccc2F)CC1)Nc1ccc(Cl)cc1	Pf growth 48h inconclusive
CC(=O)Nc1ccc(S(=O)(=O)N2CCC(NC(=O)c3ccco3)CC2)cc1	Pf growth 96h inconclusive
CCC1CCCCN1S(=O)(=O)c1ccc(S(=O)(=O)N(Cc2cccs2)C2CC2)cc1 (stereo not drawn)	Pf growth 48h 8.3µM
C=CS(=O)(=O)c1sc(Cl)c(N2CCOCC2)c1[N+](=O)[O-]	CHX counter 16
Cc1ccc(Cn2ncc3c(N4CCN(CCc5ccccc5)CC4)ncnc32)cc1	Pf growth 48h 6.6µM, Pf growth 96h inconclusive
CCc1nc(CN2CCCC(C(=O)c3ccc4c5c(cccc35)CC4)C2)c(C)[nH]1 (stereo not drawn)	Pf growth 48h inconclusive
CN(C)S(=O)(=O)c1cccc(COC(=O)Cc2c(F)cccc2Cl)c1	CHX counter 13.7, Pf growth 48h inconclusive
O=C(NCc1ccco1)C1CC(c2ccc(F)cc2)=NO1 (stereo not drawn)	CHX counter 17
Cc1ccc(NC(=O)c2noc3c2CCC3)cc1C	Shiga inhibitor 93, CHX counter 28, Pf growth 96h inconclusive (no result: NS1 inh)
O=C(CCCCn1c(=O)c2ccccc2n(CC(=O)Nc2ccc(F)cc2)c1=O)NCc1ccco1	Pf growth 48h 11.7µM, Pf growth 96h inconclusive
CCc1ccc(S(=O)(=O)NCCc2cn3cccc(C)c3n2)s1	none (no result: NS1 inh)
Cc1ccc(C(=O)NCC(c2ccco2)N2CCc3ccccc32)cc1C (stereo not drawn)	Pf growth 48h 9.3µM, Pf growth 96h inconclusive (no result: Shiga inhibitor, CHX counter, NS1 inh)
Cc1nc2oc3ccccc3c(=O)c2cc1C(=O)O	none
c1ccc(CSc2nnc(-c3ccco3)o2)cc1	Shiga inhibitor 109, CHX counter 49
Cc1cc(C)c2cc(CN(CCO)C(=O)Nc3ccc(F)cc3)c(=O)[nH]c2c1	Pf growth 48h inconclusive, Pf growth 96h inconclusive
C=C(C)c1cccc(C(C)(C)NC(=O)N2CCN(C/C=C/c3ccccc3)CC2)c1	Pf growth 96h inconclusive
O=C(CCSc1nc2ccccc2o1)N1CCOCC1	Shiga inhibitor 56, CHX counter 32
CCOc1ccc2nc(SCC#N)c(C#N)cc2c1	CHX counter 22
COc1ccc(S(=O)(=O)N(CC(=O)NN=C2CCN(C)CC2)c2ccc(C)cc2)cc1OC	none
COc1ccc(CN(C)C(C)C(=O)N(C)CC(=O)Nc2ccc(C)cc2)cc1F (stereo not drawn)	Pf growth 96h inconclusive (no result: Shiga inhibitor, CHX counter, NS1 inh)
O=C(NCCc1ccccc1Cl)C1CCN(S(=O)(=O)c2cccs2)CC1	none (no result: Pf growth 96h)
Cc1ccccc1COc1ccc(-c2nn[nH]n2)cc1	Shiga inhibitor 32, CHX counter 27
COc1ccc(/C=N/OCc2ccc(Br)cc2)c(OC)c1	Shiga inhibitor 31, CHX counter 30
Clc1ccc(/C=N/Nc2nn[nH]n2)cc1	Pf growth 48h inconclusive
CC(=O)c1ccc(C(=O)N2CCCC(CCC(=O)N(C)CCc3ccccn3)C2)s1 (stereo not drawn)	NS1 inh inconclusive
C[C@@H](NC(=O)c1nc[nH]c1C(=O)N[C@@H](CCCCNC(=O)OC(C)(C)C)C(=O)OC(C)(C)C)c1ccccc1	Pf growth 48h inconclusive, Pf growth 96h inconclusive
Cc1cccc(N2CC(C(=O)Nc3nnc(SCc4ccccn4)s3)CC2=O)c1 (stereo not drawn)	NS1 inh inconclusive, Pf growth 96h inconclusive
Cc1ccc(C)c2[nH]c(=O)c(CN(CCN3CCCC3)C(=O)Nc3ccc(F)cc3)cc12	Pf growth 48h 4.15µM, Pf growth 96h inconclusive
COc1ccccc1C(=O)N/N=C/c1c[nH]c2ccccc12	Shiga inhibitor 41.8, CHX counter 31.5, Pf growth 96h inconclusive
CC(Sc1nc(-c2ccccc2)cc(C(F)(F)F)n1)C(=O)NCc1ccco1 (stereo not drawn)	Pf growth 48h inconclusive (no result: Pf growth 96h)
O=C(Nc1ccncc1)C1COc2ccccc2O1 (stereo not drawn)	CHX counter 11, Pf growth 96h inconclusive
CCOc1cc(/C=N/Nc2ccc(C(=O)O)cc2)ccc1OC(=O)c1ccccc1C	CHX counter 42
CS(=O)(=O)NCc1ccccc1Br	none (no result: Shiga inhibitor, CHX counter, NS1 inh)
COc1ccc(C(O)(C2CCCCC2)C(CN2CCOCC2)c2ccccc2)cc1 (stereo not drawn)	Pf growth 48h inconclusive
Cc1ccc(NC(=S)NNC(=O)CSc2nc3ccccc3c(=O)n2-c2ccc(C)cc2)cc1	NS1 inh inconclusive, Pf growth 48h inconclusive, Pf growth 96h inconclusive
Cc1cccc(C)c1Nc1nnc(SCc2cn3cccc(C)c3n2)s1	Pf growth 48h inconclusive, Pf growth 96h 10.4µM
COc1ccccc1C(=O)NCC(c1ccco1)N1CCc2ccccc21 (stereo not drawn)	Pf growth 48h 10µM, Pf growth 96h 5.2µM (no result: Shiga inhibitor, CHX counter, NS1 inh)
COc1ccc(NC(=O)N2CCCC(C(=O)NCc3ccccc3F)C2)cc1 (stereo not drawn)	none
Cc1cc(NC(=O)c2c(F)cccc2Cl)n(-c2nc3ccccc3[nH]2)n1	Pf growth 48h 10µM (no result: Pf growth 96h)
Cc1occc1C(=O)N1CCCC(N2CCN(c3cccc(Cl)c3)CC2)C1 (stereo not drawn)	SARS PLpro yeast inconclusive
